Assay results reported in PubChem BioAssay (NCI).
About 83,000 compounds went through this panel and 20% of them were active in at least one assay; those are over-represented in the sample as a whole.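 For each line, cells grew in 96-well plates with the test compound present at a single concentration for 48 hours.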 Active and inactive are the calls of the source. The calls were made as follows: active = growth percent below 10; inactive = the rest.

test system: HL-60(TB) leukemia; assay: NCI-60 one-dose screen, 48 h (100 = growth as untreated, 0 = no growth, -100 = all killed); details: 10 µM unless noted

Structure (SMILES)	growth
COc1cccc(/C=C/C(=O)/C=C(/C=C/c2cccc(OC)c2OC)OB(F)F)c1OC	26.1% (inactive)
COc1cc(N)c2nccc(C)c2c1OC	96.2% (inactive)
O=C1/C=C/[C@@H](O)[C@@H]2C[C@@H](O)C[C@H]2/C=C/CCC[C@H]([C@@H](O)CO)O1	101% (inactive)
Cc1cc(NC(=O)COC(=O)c2sc3cc(F)ccc3c2Cl)no1	107% (inactive)
CCNC(=S)N(Cc1ccccc1)Cc1ccccc1	96.2% (inactive)
C/C=C/C/C=C/[C@H](C)C[C@H](O)[C@@H]1C[C@@H]2O[C@H]2/C=C/[C@@H]2OC(C)(C)O[C@H]2/C=C/C[C@H](C)CC(=O)O1	31.2% (inactive)
O=C(Nc1cccc(Cl)c1)c1cc(N=Nc2ccc([N+](=O)[O-])cc2Cl)ccc1O	38.2% (inactive)
Cc1cc(N/N=C/c2nc(-c3ccccc3)oc2C)c2cc(Br)ccc2n1	80% (inactive)
O=C1/C(=C\c2cn(-c3nc(N4CCOCC4)nc(N4CCOCC4)n3)c3ccccc23)c2ccccc2N1c1c(Cl)cccc1Cl	64.7% (inactive)
c1ccc(-c2oc3ccccc3c2-c2ccccc2)cc1	48.5% (inactive)
CC(C)C1CCC(C)C(O)C1 (stereo not drawn)	103% (inactive)
S=C(NCCNC(=S)[S][Sn]([c]1ccccc1)([c]1ccccc1)[c]1ccccc1)[S][Sn]([c]1ccccc1)([c]1ccccc1)[c]1ccccc1	-31% (active)
C[C@@H]1C(=O)N(C[C@@H](Cc2ccccc2)NC(=O)OCc2ccccc2)[C@]1(Cc1ccccc1)C(=O)OCc1ccccc1	13.1% (inactive)
